# Measured values: PubChem BioAssay (NCATS)
# Results filed as inconclusive are left out. Where a call stands in place of a potency, no number is given. Activity calls are given as the source filed them. The call rests on the fitted dose curve; in most records, active means well fitted curve in the direction sought with a large enough effect; inconclusive means small, poorly fitted or top-dose-only effect, or another doubt; inactive means no such curve, though single readings can be large; an effect the other way counts as inactive or inconclusive.
# Experiments:
# [1] = molecular target: N-terminal Xaa-Pro-Lys N-methyltransferase 1 (Homo sapiens) (UniProt Q9BV86); assay: qHTS Assay for Inhibitors of N-terminal methyltransferase 1 (NTMT1): LOPAC validation of the NTMT1 SAHH-coupled ThioGlo3 Assay (AID 1347143);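 further: SAH from peptide methylation measured as thiol fluorescence via SAHH coupling and ThioGlo3; nearly all actives have a fitted effect of over 70% in size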; further: potency means the concentration at half of the fitted maximal effect
# Procedure, shortened: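 In this qHTS pilot against the LOPAC set, 125nM NTMT1 met compounds tested at multiple concentrations, and fluorescence was normalized to background.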
# [2] = system: Zika virus NS2B-NS3 protease (unlinked); assay: Optimization of GU AMC qHTS for Zika virus inhibitors: Unlinked NS2B-NS3 protease assay (AID 1347151); further: nearly all actives have a fitted effect of over 80% in size; further: potency means the concentration at half of the fitted maximal effect
# Procedure, shortened: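 Unlinked protease (25 nM final); buffer 10 mM Tris-HCl pH 8.0 + 0.01% Tween 20; AMC substrate; 15 min RT, dark; Δfluorescence normalized to no-inhibitor/no-enzyme controls; 4-parameter Hill fit.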
# Furin (Homo sapiens) = Furin (Homo sapiens) (UniProt P09958); assay: Furin counterscreen qHTS for Zika virus inhibitors (AID 1347149); further: nearly all actives have a fitted effect of over 70% in size; further: potency means the concentration at half of the fitted maximal effect
# Procedure, shortened: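 Counterscreen measures cleavage of 2 microM BOC-RVRR-AMC, below its ~15 microM Km, by 5 nM full-length human furin at pH 7.0 after a 15-min compound preincubation. Inhibition derives from the 15-min fluorescence increase at 37C.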
# [3] = system: Zika virus NS2B-NS3 protease (unlinked complex); assay: Confirmatory screen GU AMC qHTS for Zika virus inhibitors (AID 1347153); further: nearly all actives have a fitted effect of over 70% in size
# Procedure, shortened: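 Unlinked NS2B-NS3 complex (25 nM) in 10 mM Tris-HCl pH 8.0, 0.01% Tween 20 preincubated 15 min with compound, then 10 microM Bz-Nle-KRR-AMC (Km 18.3 µM). Fluorescence change over 15 min, normalized, Hill-fitted.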
# [4] = Confirmatory screen NINDS Rhodamine qHTS for Zika virus inhibitors (AID 1347161); further: nearly all actives have a fitted effect of over 60% in size; further: potency means the concentration at half of the fitted maximal effect
# Procedure, shortened: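 Rhodamine110-peptide cleavage (1.5 µM substrate) by 25 nM linked NS2B-NS3 enzyme at pH 8.0 (Tris, Tween 20), after 15 min RT preincubation with compounds; 15-min fluorescence change normalized to controls and Hill-fitted.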
# [5] = system: Zika virus NS2B-NS3 protease (linked); assay: 384 well plate NINDS AMC confirmatory qHTS for Zika virus inhibitors (AID 1347163); conditions: Recombinant NS2B-NS3 protease, Ac-VKTGKR-AMC fluorescence; further: potency means the concentration at half of the fitted maximal effect; nearly all actives have a fitted effect of over 50% in size
# Procedure, shortened: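 Fluorescence at 355/460 nm was read after 25 minutes of cleavage of 30 microM Ac-VKTGKR-AMC at room temperature, in the dark. Before substrate addition, compounds (up to 1 mM final) sat ~15 minutes with 5, 30 or 60 nM linked protease. Signals were normalized to no-enzyme and no-inhibitor wells.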
# [6] = system: Zika virus NS2B-NS3 protease (linked construct); assay: 384 well plate NINDS Rhodamine confirmatory qHTS for Zika virus inhibitors (AID 1347164);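 further: fluorescence from protease cleavage of Ac-LKRR-rhodamine 110 substrate; potency means the concentration at half of the fitted maximal effect; nearly all actives have a fitted effect of over 65% in size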
# Procedure, shortened: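 Enzyme (final 5/30/60 nM) + cpd (DMSO), ~15 min; add Ac-LKRR-Rd 10 microM final; 25 min RT, dark; FI ex 485/em 538; normalized to no-enzyme, no-inhibitor ctrls; aprotinin intraplate ctrl.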
# [7] = system: Zika virus NS2B-NS3 protease (linked construct); assay: Confirmatory screen NINDS AMC qHTS for Zika virus inhibitors (AID 1347152);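 further: AMC fluorescence gain from cleaved Bz-Nle-KRR-AMC substrate over 15 min; top concentration of the series differs between compounds; nearly all actives have a fitted effect of over 70% in size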
# Procedure, shortened: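 Enzyme (1 nM, linked construct) was preincubated with compound for 15 minutes at room temperature in 10 mM Tris-HCl pH 8.0 with 0.01% Tween 20. Bz-Nle-Lys-Arg-Arg-AMC was then added to 10 microM, and AMC fluorescence was recorded immediately and after 15 minutes.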
# [8] = system: Zika virus NS2B-NS3 protease; assay: Primary screen GU AMC qHTS for Zika virus inhibitors (AID 1347154); further: nearly all actives have a fitted effect of over 70% in size
# Procedure, shortened: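 Unlinked Zika NS2B hydrophilic domain/NS3 protease domain noncovalent complex (25 nM final) in 10 mM Tris-HCl pH 8.0, 0.01% Tween 20, with AMC peptide substrate. Fluorescence (ex 340, em 450 nm) change over 15 min, room temperature; percent inhibition fitted to 4-parameter Hill equation.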
# Sequence of Furin (Homo sapiens) (P09958 whole entry, looked up): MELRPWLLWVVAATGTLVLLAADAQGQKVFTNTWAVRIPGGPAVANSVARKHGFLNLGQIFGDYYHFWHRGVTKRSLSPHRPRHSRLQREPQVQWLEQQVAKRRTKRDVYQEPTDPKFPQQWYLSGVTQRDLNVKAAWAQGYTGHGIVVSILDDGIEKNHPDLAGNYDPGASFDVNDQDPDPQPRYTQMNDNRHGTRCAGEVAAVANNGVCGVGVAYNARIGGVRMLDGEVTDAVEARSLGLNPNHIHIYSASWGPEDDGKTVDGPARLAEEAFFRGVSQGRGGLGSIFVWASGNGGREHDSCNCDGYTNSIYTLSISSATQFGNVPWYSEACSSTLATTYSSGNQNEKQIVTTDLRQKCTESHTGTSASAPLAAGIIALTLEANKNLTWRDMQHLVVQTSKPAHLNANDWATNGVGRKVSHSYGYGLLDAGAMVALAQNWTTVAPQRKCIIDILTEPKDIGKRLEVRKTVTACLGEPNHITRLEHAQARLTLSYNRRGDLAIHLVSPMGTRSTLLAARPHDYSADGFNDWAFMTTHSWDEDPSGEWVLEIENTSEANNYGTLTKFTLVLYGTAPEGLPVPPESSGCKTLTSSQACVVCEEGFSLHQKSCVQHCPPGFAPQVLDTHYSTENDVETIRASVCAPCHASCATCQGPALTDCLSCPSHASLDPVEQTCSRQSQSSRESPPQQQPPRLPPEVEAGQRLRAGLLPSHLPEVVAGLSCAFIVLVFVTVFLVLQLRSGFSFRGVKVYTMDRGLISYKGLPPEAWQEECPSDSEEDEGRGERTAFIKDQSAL
# Sequence of N-terminal Xaa-Pro-Lys N-methyltransferase 1 (Homo sapiens) (Q9BV86 whole entry, looked up): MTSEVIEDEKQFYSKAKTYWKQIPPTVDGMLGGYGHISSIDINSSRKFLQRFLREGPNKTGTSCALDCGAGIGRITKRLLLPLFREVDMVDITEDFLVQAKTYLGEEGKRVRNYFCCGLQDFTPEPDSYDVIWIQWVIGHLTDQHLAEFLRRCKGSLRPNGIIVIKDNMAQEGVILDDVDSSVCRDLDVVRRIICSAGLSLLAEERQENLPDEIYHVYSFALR
smiles,measurement,setting,value
Nc1nc2ccc(Cl)cc2n2c(-c3ccccc3)nnc12,Potency,[1],inactive
same,Potency,[2],inactive
CCOC(=O)N1CCN(/[N+]([O-])=N/Oc2ccc([N+](=O)[O-])cc2[N+](=O)[O-])CC1,Potency,[1],28.2 µM (active)
same,Potency,[2],inactive
O=C(c1cc(O)c(O)c([N+](=O)[O-])c1)c1ccccc1F,Potency,[1],56.2 µM (active)
same,Potency,Furin (Homo sapiens),inactive
same,Potency,[2],2.99 µM (active)
same,outcome,[3],inactive
same,Potency,[4],17.5 µM (active)
same,Potency,[5],112 µM (active)
same,Potency,[6],0.398 µM (active)
CC(=O)/C=C1\C(=O)N(C)c2ccccc21,Potency,[1],28.2 µM (active)
same,Potency,[2],inactive
OCC1O[C@H](O)C(Cl)C(O)C1O (stereo not given in full),Potency,[1],inactive
same,Potency,[2],inactive
COCCOc1cc2ncnc(Cl)c2cc1OCCOC,Potency,[1],inactive
same,Potency,[2],inactive
NCC1OC(OC2C(O)[C@@H](OC3C(O)C(N)CC(N)C3OC3OC(CO)C(O)C(O)C3N)O[C@@H]2CO)C(N)C(O)C1O (stereo not given in full),Potency,[1],inactive
C[C@H](Cc1ccccc1)Nc1ncnc2c1ncn2[C@@H]1O[C@H](CO)C(O)[C@H]1O (stereo not given in full),Potency,[1],inactive
C=C/C(C)=C/[C@@]1(C)SC(=O)C(C)=C1O,Potency,[1],inactive
NC[C@H]1O[C@@H](n2cnc3c(N)ncnc32)[C@H](O)[C@@H]1O,Potency,[1],inactive
same,Potency,[2],inactive
NCCCCCCCCCCN,Potency,[1],inactive
same,Potency,[2],inactive
Nc1nc(Nc2ccccc2)nc2c1ncn2[C@@H]1O[C@H](CO)C(O)[C@H]1O (stereo not given in full),Potency,[1],39.8 µM (active)
CN1C2CCC1CC(OC(=O)C(O)c1ccccc1)C2 (stereo not given),Potency,[1],inactive
O=C(CCc1ccncc1)NNC(=O)N1Cc2ccccc2Oc2ccc(Cl)cc21,Potency,[1],inactive
same,Potency,[2],inactive
COc1ccc(/C=C/c2nc(NCCCN(C)C)c3ccccc3n2)cc1,Potency,[1],50.1 µM (active)
same,Potency,Furin (Homo sapiens),24.1 µM (active)
same,Potency,[7],inactive
same,outcome,[3],inactive
same,Potency,[4],inactive
Oc1cc2c(cc1O)CN(C(=S)NCCc1ccc(Cl)cc1)CCC2,Potency,[1],20 µM (active)
same,Potency,Furin (Homo sapiens),inactive
same,Potency,[2],23.8 µM (active)
same,Potency,[7],inactive
same,outcome,[3],inactive
same,Potency,[8],inactive
CN1CCc2cccc3c2C1Cc1ccc(O)c(O)c1-3 (stereo not given),Potency,[1],20 µM (active)
same,Potency,[2],26.7 µM (active)
CC(C)c1cccc(C(C)C)c1N1C(=O)c2ccc(O)cc2C1=O,Potency,[1],inactive
same,Potency,[2],inactive
CO/N=C(\C(=O)N[C@@H]1C(=O)N2C(C(=O)O)=C(COC(C)=O)CS[C@H]12)c1csc(N)n1 (stereo in doubt),Potency,[1],inactive
c1cnc2c(c1)ccc1cccnc12,Potency,[1],inactive
same,Potency,[2],inactive
CC[C@H]1OC(=O)[C@H](C)[C@@H](O[C@H]2C[C@@](C)(OC)[C@@H](O)[C@H](C)O2)[C@H](C)[C@@H](O[C@@H]2O[C@H](C)C[C@H](NC)[C@H]2O)[C@](C)(O)C[C@@H](C)CN(C)[C@H](C)[C@@H](O)[C@]1(C)O,Potency,[1],inactive
same,Potency,[2],inactive
Cn1ncc(S(=O)(=O)Cc2ccccc2)c(Br)c1=O,Potency,[1],44.7 µM (active)
same,Potency,[2],inactive
CCCC(CCC)C(=O)OC1CC2CCC(C1)[N+]2(C)C (stereo not given),Potency,[1],inactive
same,Potency,[2],inactive
O=C(CCSCc1ccco1)NNC(=O)N1Cc2ccccc2Oc2ccc(Cl)cc21,Potency,[1],inactive
same,Potency,[2],inactive
CC1CN(S(=O)(=O)c2cccc3cnccc23)CCN1 (stereo not given),Potency,[1],inactive
same,Potency,[2],inactive
CNc1ncnc2c1ncn2[C@@H]1O[C@H](CO)C(O)[C@H]1O (stereo not given in full),Potency,[1],inactive
CCNC(=O)[C@H]1O[C@@H](n2cnc3c(N)nc(NCCc4ccc(CCC(=O)O)cc4)nc32)[C@H](O)C1O (stereo not given in full),Potency,[1],inactive
CN[C@H](CC(C)C)C(=O)N[C@H]1C(=O)N[C@@H](CC(N)=O)C(=O)N[C@H]2C(=O)N[C@H]3C(=O)N[C@H](C(=O)N[C@H](C(=O)O)c4cc(O)cc(O)c4-c4cc3ccc4O)[C@H](O)c3ccc(c(Cl)c3)Oc3cc2cc(c3O[C@@H]2O[C@H](CO)[C@@H](O)[C@H](O)[C@H]2O[C@H]2C[C@](C)(N)[C@H](O)[C@H](C)O2)Oc2ccc(cc2Cl)[C@H]1O,Potency,[1],inactive
NC(=O)C(=O)O,Potency,[1],inactive
same,Potency,Furin (Homo sapiens),inactive
same,Potency,[2],inactive
O=C(NOCC1CC1)c1cc(Br)c(F)c(F)c1Nc1ccc(I)cc1Cl,Potency,[1],inactive
same,Potency,Furin (Homo sapiens),inactive
same,Potency,[7],inactive
same,outcome,[3],inactive
same,Potency,[4],3.92 µM (active)
same,Potency,[5],44.7 µM (active)
same,Potency,[6],31.6 µM (active)
CC(=O)N[C@H](C(=O)O)C(C)(C)SN=O,Potency,[1],inactive
O=C1NCc2c1c1c3ccccc3[nH]c1c1[nH]c3ccccc3c21,Potency,[1],79.4 µM (active)
same,Potency,[2],23.8 µM (active)
COc1cc(C(O)CO)ccc1OS(=O)(=O)O (stereo not given),Potency,[1],inactive
same,Potency,[2],inactive
N#C/C(=C\c1ccc(O)c(O)c1)C(=O)c1ccc(O)c(O)c1,Potency,[1],31.6 µM (active)
same,Potency,[2],1.19 µM (active)
S=C(S)OC1CC2CC1C1CCCC21 (stereo not given),Potency,[1],inactive
same,Potency,[2],inactive
COC1=C(OC)C(=O)c2ccccc2C1=O,Potency,[1],inactive
same,Potency,[2],inactive
S=c1[nH]c(-c2ccccc2)cn1-c1ccccc1,outcome,[3],inactive
O=C1NC(=O)/C(=C/c2ccc(-c3ccc(F)cc3O)o2)S1,outcome,[3],inactive
same,Potency,[4],24.8 µM (active)
same,Potency,[5],63.1 µM (active)
same,Potency,[6],20 µM (active)
